# Experimental data: article PMC5540273 (PLoS ONE, 2017)
# Columns and labels:
# Conditions in all cases: concentration: 1 μM,replicates: in singlicate; n = 1
# MLK1 = test system: T1, MLK1
# T1 construct: gene MAP3K9
# MLK2 = test system: MLK2
# MLK3 = test system: MLK3
# MRCKA = test system: MRCKA
# MRCKB = test system: T2, MRCKB
# T2 construct: gene CDC42BPB
# MST1R = test system: MST1R
# MST1 = test system: T3, MST1
# T3 construct: gene STK4
# MST2 = test system: T4, MST2
# T4 construct: gene STK3
# MST3 = test system: T5, MST3
# T5 construct: gene STK24
# MST4 = test system: MST4
# MTOR = test system: MTOR
# MUSK = test system: MUSK
# MYLK2 = test system: MYLK2
# MYLK4 = test system: MYLK4
# MYLK = test system: MYLK
# MYO3A = test system: MYO3A
# MYO3B = test system: MYO3B
# NDR1 = test system: T6, NDR1
# T6 construct: gene STK38
# NDR2 = test system: NDR2
# NEK10 = test system: NEK10
# 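Also: KINOMEscan kinase panel screen.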
Structure (SMILES),%Inh (MLK1),%Inh (MLK2),%Inh (MLK3),%Inh (MRCKA),%Inh (MRCKB),%Inh (MST1R),%Inh (MST1),%Inh (MST2),%Inh (MST3),%Inh (MST4),%Inh (MTOR),%Inh (MUSK),%Inh (MYLK2),%Inh (MYLK4),%Inh (MYLK),%Inh (MYO3A),%Inh (MYO3B),%Inh (NDR1),%Inh (NDR2),%Inh (NEK10)
CN(C)CCOc1ccc(-c2cc(-c3c[nH]nc3-c3ccccn3)ccn2)cc1 [GW835314],14%,6%,19%,0%,0%,0%,25%,0%,6%,24%,0%,9%,0%,0%,15%,0%,30%,14%,0%,0%
Cl.Oc1cc(-c2nc(-c3ccccc3)[nH]c2-c2ccncc2)ccc1Cl [SB-386023],0%,0%,3%,0%,0%,22%,0%,27%,0%,9%,0%,0%,0%,11%,0%,27%,0%,10%,0%,0%
Cc1cc(C(=O)Nc2ccc(Oc3ccc4nc(NC(=O)C5CC5)cn4n3)cc2)nn1-c1ccccc1,20%,43%,4%,28%,0%,0%,13%,0%,0%,0%,9%,59%,0%,5%,9%,0%,21%,8%,3%,0%
O=C(NCCCN1CCOC1=O)c1cnc(NCc2cc(Cl)ccc2Cl)nc1NC1CCCC1,8%,4%,23%,4%,18%,26%,27%,35%,14%,0%,19%,11%,0%,6%,14%,0%,16%,31%,0%,13%
Cc1ccc(-n2nc(C(C)(C)C)cc2NC(=O)Nc2ccc(OCCN3CCOCC3)c3ccccc23)cc1 [GW839464],6%,22%,1%,8%,49%,0%,0%,33%,11%,0%,19%,0%,0%,0%,3%,0%,15%,5%,2%,0%
C[C@@H]1CCN(C(=O)CC#N)C[C@@H]1N(C)c1ncnc2[nH]ccc12,0%,0%,3%,0%,0%,0%,3%,0%,100%,0%,51%,11%,6%,4%,0%,8%,0%,0%,12%,0%
CNC(=O)c1ccccc1Sc1ccc2c(/C=C/c3ccccn3)n[nH]c2c1,0%,17%,1%,0%,100%,29%,0%,50%,11%,0%,52%,51%,9%,6%,14%,0%,0%,9%,0%,18%
Cc1occc1-c1nc(N)c(OC[C@@H](N)Cc2c[nH]c3ccccc23)cc1-c1cc2c(C)n[nH]c2cn1 [GSK1660450],29%,0%,22%,78%,97.6%,0%,96.8%,78%,91.2%,94.9%,15%,9%,29%,9%,37%,69%,28%,11%,0%,6%
CCn1c(-c2nonc2N)nc2c(C#CC(C)(C)O)nc(OCCN)cc21.Cl.Cl [GSK902056],0%,0%,0%,3%,0%,43%,0%,0%,0%,0%,13%,20%,33%,6%,4%,0%,0%,31%,16%,6%
